A selection: hits, their analogues and other compounds. The true share with any hit is near 9%.
Lamin A splicing = qHTS Assay for Modulators of Lamin A Splicing; HeLa LMNA splicing GFP/RFP minigene ratio, 48 h; Potency, µM (doses to about 46.1 µM), for the others: at the top dose ratio change, negative = inhibition, usual class: inhibitors; hit rate 0.01% among 200,000; active means well fitted inhibition curve with a large enough effect in the signal ratio, with a control signal flat, not every such curve was filed as active; inconclusive means small, poorly fitted or top-dose-only effect, or effect the other way, or a change in a side signal; the % refers to the signal ratio
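Read-out is the ratio of GFP to DsRed2 object intensity, acquired by 488 nm laser-scanning cytometry on HeLa lamin A-EGFP minigene reporter cells. Compound incubation 48 hrs at 37 °C in Opti-MEM with 2% FBS; DMSO 0.5% final.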
ALDH1A1 block = qHTS Assay for Inhibitors of Aldehyde Dehydrogenase 1 (ALDH1A1). Aldehyde dehydrogenase 1A1 (Homo sapiens), P00352. Purified ALDH1A1, NADH fluorescence, propionaldehyde substrate. Potency, µM (titrated, usually from 75.3 µM), for the others: at the top dose activity, negative = inhibition, actives largely listed as inhibitors. hit rate 7.3% among 220,000. AID 1030, 2008; active means well fitted inhibition curve with a large enough effect, not every such curve was filed as active; inconclusive means small, poorly fitted or top-dose-only effect, or another doubt; inactive means no such curve, though single readings can be large or run the other way;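 further: plate controls were no enzyme wells and a reference inhibitor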
IMPase Li inh = qHTS Assay for Identifying the Cell-Membrane Permeable IMPase Inhibitors: Potentiation with Lithium. hit rate 0.35% among 210,000. Potency, µM (doses to about 59.4 µM), for the others: top-dose activity, negative = IMPase inhibition, usual class: inhibitors. CHO-M1 cells, IP1 TR-FRET (IP-One), carbachol + lithium;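 further: IP1 builds up when IMPase is blocked and the TR-FRET signal falls; plate controls were basal vehicle for no effect and high inhibitor control for full effect; nearly all actives have a fitted effect of over 50% in size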
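IP1 accumulation measured by competitive TR-FRET in lysed CHO-M1 cells after 30 min compound exposure at 37C, with a small lithium addition to potentiate weak responses. Hill-equation AC50 from ratio and donor-channel data.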
HPGD block = qHTS Assay for Inhibitors of HPGD (15-Hydroxyprostaglandin Dehydrogenase). 15-hydroxyprostaglandin dehydrogenase [NAD(+)] (Homo sapiens), P15428. purified HPGD, NADH fluorescence kinetic, PGE2 substrate. Potency, µM, without a hit: at the highest dose activity change, negative = inhibition, most hits filed as inhibitors. hit rate 4.3% among 150,000. AID 894, 2007; active means well fitted inhibition curve with a large enough effect, not every such curve was filed as active; inconclusive means small, poorly fitted or top-dose-only effect, or another doubt; inactive means no such curve, though single readings can be large or run the other way
Target sequence (P15428 whole entry, looked up): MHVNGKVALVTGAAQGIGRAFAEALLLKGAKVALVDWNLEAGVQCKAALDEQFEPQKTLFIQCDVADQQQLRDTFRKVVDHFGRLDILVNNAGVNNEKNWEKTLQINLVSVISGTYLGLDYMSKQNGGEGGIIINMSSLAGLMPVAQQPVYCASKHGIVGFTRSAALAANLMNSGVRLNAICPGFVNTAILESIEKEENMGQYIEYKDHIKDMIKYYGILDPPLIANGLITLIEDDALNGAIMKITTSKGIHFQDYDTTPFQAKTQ
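20 nM HPGD preincubated 15 min at room temperature with compound in 50 mM Tris-HCl pH 8, 0.01% Tween 20. Started with 1 mM NAD+ and 30 uM prostaglandin E2; NADH fluorescence (360/450 nm) read 5 times over 30-s intervals, last minus first.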
KinaseGlo FLuc = Counterscreen for Luciferase (Kinase-Glo TM) Inhibition. Luciferin 4-monooxygenase (Photuris pensylvanica), Q27757. Kinase-Glo luciferase, ATP luminescence, 8 min. Potency, µM (highest dose often 38.3 µM), inactives show top-dose activity change, negative = inhibition, hits mostly inhibitors. hit rate 0.28% among 200,000. AID 1379, 2008; further: nearly all actives have a fitted effect of over 60% in size
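Luminescence was the read-out, taken after 8-minute incubation at ambient temperature. Luciferase turned over luciferin with 10 uM ATP in imidazole pH 7.2 buffer containing KCl, MgCl2, Tween 20 and BSA.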
* marks the source's active call; other numbers are inactive results; ? = inconclusive; / = not tested or not shown; ! = not active in a repeat; [ ] = dose if it differs, or a comment. Unless noted, the call rests on the fitted dose curve; in most records, active means well fitted curve in the direction sought with a large enough effect; inconclusive means small, poorly fitted or top-dose-only effect, or another doubt; inactive means no such curve, though single readings can be large; an effect the other way counts as inactive or inconclusive. Unless noted, on the % scale 0 is the no-effect control and ±100 the full control effect; potency means the concentration at half of the fitted maximal effect.

SMILES	Lamin A splicing	ALDH1A1 block	IMPase Li inh	HPGD block	KinaseGlo FLuc
Cc1ccc2nc(SCC(=O)NCc3cccs3)c(C#N)cc2c1	16%	7%	13µM*	-13%	-1%
CCOC(=O)c1c(NC(=O)CSc2ncnc3ccccc23)sc(C)c1C	?	14µM*	6%	-15%	-3%
O=C(CSc1nnc(-c2ccccn2)n1Cc1ccccc1)N1CCOCC1	2%[46 µM]	4%	1%	/	2%
COc1ccc(NC(=O)/C(Cl)=C(/Cl)S(=O)(=O)Cc2ccccc2)cn1	?	1.3µM*	42%[38.3 µM]	-27%	0%
COCCNc1nnc(SCC(=O)Nc2sc3c(c2C(=O)c2ccccc2)CCCC3)s1	?	28µM*	21%	-26%	-1%
COc1ccc(O[C@H]2C=C[C@@H](c3ccccc3)O[C@@H]2COC(=O)CC/C(C)=N/OC[C@@H](O)COCc2ccco2)cc1	?	10µM*	19%	-17%	2%
COCCn1c(C)cc(C(=O)COc2ccc(C)nc2[N+](=O)[O-])c1C	/	10µM*	8%	/	-1%
C#CCNc1nc(C)nc2c1nnn2Cc1ccccc1F	11%	11µM*	7%[38.3 µM]	-4%	1%
O=C1C2C3C=CC(C3)C2C(=O)N1CCc1ccccc1 (centres undefined)	13%	11µM*	42%[38.3 µM]	-23%	-1%
CCOc1ccc(/C=C/C(=O)c2ccccc2)cc1	/	-1%	/	/	/
CC1(C)CC(=O)C=C(Nc2cc(-c3ccccc3)[nH]n2)C1	-10%	4.5µM*	-6%[38.3 µM]	-6%	-1%
COc1ccc(S(=O)(=O)NC2CCCCC2)cc1-n1cnnn1	-19%[46 µM]	1.6µM*	-2%	/	-1%
CC(=O)c1c[nH]c(C(=O)NCC2CCCO2)c1 (centres undefined)	-5%	8%	-1%	0%	2%
O=C(O)CSc1nnc(CSc2nc3ccccc3s2)n1-c1ccccc1	10%[46 µM]	5%	-2%	/	-1%
CCOc1ccccc1NC(=O)CSc1nnnn1-c1ccccc1	-1%	16µM*	38%[38.3 µM]	-18%	4%
O=C(c1ccccc1)N1CCN(C(=S)NCc2ccco2)CC1	-7%[46 µM]	?	-6%	/	6%
C=CCNC(=O)c1cc(C(=O)C(C)c2ncc(C(F)(F)F)cc2Cl)c[nH]1 (centres undefined)	?	-7%	-5%	/	0%
Cc1ccc2c(N)[nH]nc2n1	/	0%	-2%	/	-2%
COc1cccc(C2=NOC(C(=O)Nc3ccc(OC)c(OC)c3)C2)c1 (centres undefined)	9%	-3%	20%[38.3 µM]	-13%	-2%
COCCOC(=O)C1=C(C)NC2(O)c3ccccc3C(=O)C12O (centres undefined)	/	11µM*	9%	/	2%
CCOC(=O)c1ccccc1NC(=O)CSc1nc(N)cc(N)n1	-3%	-8%	-7%	0%	2%
CCc1ccccc1NC(=O)c1ccc(-n2c(C)ccc2C)cc1	?	-8%	-2%[38.3 µM]	16µM*	-1%
O=C1CC(N2CCN(c3ccccc3)CC2)C(=O)N1c1ccc2c(c1)OCCO2 (centres undefined)	-3%	-14%	-6%[38.3 µM]	0%	2%
N#Cc1cc2c([nH]c1=S)CCCCCC2	8%	10µM*	-15%[38.3 µM]	7.9µM*	1%
CNC1C(O)C2OC3OC(C)CC(=O)[C@@]3(O)O[C@H]2[C@H](NC)C1O (some centres undefined)	/	2%	-1%	-2%	-7%
SMILES	Lamin A splicing	ALDH1A1 block	IMPase Li inh	HPGD block	KinaseGlo FLuc
CCOc1cc(C(=O)Nc2ccc(-c3nnc4n3CCCCC4)cc2)cc(OCC)c1OCC	13%[46 µM]	/	/	/	/
CCN(CC)c1ccc(C=Nc2ccc(C)cc2)c(O)c1	?	?	5%	-25%	-6%
C/C(=N\OCC(=O)NC12CC3CC(CC(C3)C1)C2)c1cc2ccccc2o1	?	-8%	/	/	/
N#CC1=C(N)N2C(=C(C#N)C13CCCC3)Nc1ccccc12	8%[46 µM]	?	9%	/	1%
Cc1ccccc1C(=O)Nc1nc(=S)ss1	-7%	3.2µM*	4%[38.3 µM]	14µM*	-3%
COCCNC(=O)/C(C#N)=C/c1ccc(N2CCOCC2)o1	-5%	32µM*	29%	?	0%
CCCCn1c(SCC(=O)c2cc(OC)ccc2OC)nc2cc(S(N)(=O)=O)ccc21	2%	?	-17%[38.3 µM]	-7%	-3%
CN(C)S(=O)(=O)c1cc(NC(=O)CN2CCc3ccccc32)ccc1Cl	/	1.6µM*	-16%	/	/
COc1ccc(NC(=O)Cc2c(SC)c3ccccc3n2Cc2ccccc2)cc1	3%	0%	6%	-8%	-2%
CCOC(=O)c1c(C)oc2nc(C)nc(NCC3CCN(Cc4cc(C)ccc4C)CC3)c12	-4%[46 µM]	/	/	/	/
COc1cccc(S(=O)(=O)Nc2cccc(C(=O)N3CCCCCC3)c2)c1	?	14µM*	-3%	-14%	-3%
COc1cccc(-n2nnc3c(=O)n(Cc4cccc(F)c4)cnc32)c1	20%	4%	-4%[38.3 µM]	14µM*	-1%
CC(C)c1nnc(NC(=O)CS(=O)(=O)Cc2ccccc2)s1	/	7.9µM*	-11%	/	7%
Clc1ccc(C2=NNC(=NCc3ccccc3)SC2)cc1	/	10µM*	-4%	/	1%
N#CC1=C(N)NC(SCC(=O)Nc2ccccc2)=C(C#N)C12CCCC2	-7%	4.5µM*	-17%[38.3 µM]	18µM*	3%
O=C(NCc1ccco1)C1CCCN(S(=O)(=O)c2ccc(Br)cc2)C1 (centres undefined)	5%[46 µM]	?	7%	/	0%
CCOC(=O)c1cc(C#N)c(=S)[nH]c1C	/	3.5µM*	-12%	/	3%
Nc1nc2c(c(=O)[nH]1)C(c1cccc3ccccc13)C1=C(N2)c2ccccc2C1=O (centres undefined)	/	3.2µM*	1%	/	-2%
Cc1csc(NC(=O)c2ccccc2O)n1	-10%	?	-13%[38.3 µM]	?	-7%
COC(=O)c1sc(NC(=O)c2ccco2)nc1C	4%	?	10µM*	?	?
C=C(C)Cn1c(C)cc(C)c(S(=O)(=O)c2cccc(C)c2)c1=O	?	?	13%	/	0%
CCCn1c(CCc2ccccc2)n[nH]c1=S	30%[46 µM]	-8%	11%	/	-6%
